PubChem BioAssay (NCATS)
Inconclusive results are not listed. Active and inactive are the calls of the source. The call rests on the fitted dose curve; in most records, active means well fitted cell-killing curve with a large enough effect; inconclusive means small, poorly fitted or top-dose-only effect, or effect the other way; inactive means no such curve, though single readings can be large or run the other way.
Potency means the concentration at half of the fitted maximal effect.

Assay: Quantitative High-Throughput drug screen in 47 multiple myeloma cell lines against the NCATS MIPE library collection: VP6_DJ cell viability assay (AID 1919867); further: nearly all actives have a fitted effect of over 40% in size
Conditions: ATP luminescence, 48 h; series mostly up to 45.8 µM
Source text: PI: Beverly A. Mock Ph.D.
Laboratory of Cancer Biology and Genetics,
Center for Cancer Research, National Cancer Institute,
National Institute of Health, Bethesda, Maryland
Drug resistance and disease progression are common in multiple myeloma (MM) patients, underscoring the need for new therapeutic combinations. […] We hypothesized that effective combinations would reduce MYC expression and enhance p16 activity. […] These preclinical data identify potentially useful drug combinations for evaluation in drug-resistant MM and reveal potential mechanisms of combined drug sensitivity.
Described herein is the primary MIPE qHTS used to cherrypick compounds. Validated compounds were then further tested for potential synergistic activiy.
[1] Peat TJ, Gaikwad SM, Dubois W, Gyabaah-Kessie N, Zhang S, Gorjifard S, Phyo Z, Andres M, Hughitt VK, Simpson RM, Miller MA, Girvin AT, Taylor A, Williams D, D'Antonio N, Zhang Y, Rajagopalan A, Flietner E, Wilson K, Zhang X, Shinn P, Klumpp-Thomas C, McKnight C, Itkin Z, Chen L, Kazandijian D, Zhang J, Michalowski AM, Simmons JK, Keats J, Thomas CJ, Mock BA. Drug combinations identified by high-throughput screening promote cell cycle transition and upregulate Smad pathways in myeloma. Cancer Lett. 2023 Aug 1;568:216284. doi: 10.1016/j.canlet.2023.216284. Epub 2023 Jun 24. PMID: 37356470; PMCID: PMC10408729.
SEQUENCE No. (e.g., 1, 2, 3, etc.); […] (e.g., Cells, Incubation, Reagent, etc.); VALUE and DESCRIPTION.
1; Cells; 5 uL; white, solid bottom 1536-well Greiner assay plate.
2; Compounds; 23 nL; Kalypsis pin tool (Wako USA) equipped with a 1536-well pin head to transfer to the assay plates.
3; Incubation; 48 hours; 37C incubation.
4; Reagent;5uL; CellTiter Glo (Promega).
5; Detector; 425V; Luminescence; Viewlux PerkinElmer.
NOTES (numbers refer to Sequence numbers above)
1. The cell-based screening methods employed in this study were like those previously published. Briefly, the corresponding myeloma cell lines were screened in 1,536-well plates with 500 cells, 5-uL per well for inhibition of cell viability (assessed by measuring ATP levels with CellTiterGlo).
2. NCATS MIPE 4.0 library of approved and investigational drugs were added using the Kalypsis pin tool. Wells treated with DMSO only for 100% viability and media only for 0% viability were used as controls.
3. The assay plates were covered and incubated for 48 hours in a 37C, 5% CO2 incubator with controlled humidity.
4. After 48 hours, CellTilter-GloTM luminescent substrate mix (Promega) reagent was added to the assay plate and plates we incubated for 5 min at room temperature.
5. Signal was measured as median relative luminescence units on a ViewLux (PerkinElmer) multiplate reader.
[1] Heske CM, Davis MI, Baumgart JT, Wilson K, Gormally MV, Chen L, Zhang X, Ceribelli M, Duveau DY, Guha R, Ferrer M, Arnaldez FI, Ji J, Tran HL, Zhang Y, Mendoza A, Helman LJ, Thomas CJ. Matrix Screen Identifies Synergistic Combination of PARP Inhibitors and Nicotinamide Phosphoribosyltransferase (NAMPT) Inhibitors in Ewing Sarcoma. Clin Cancer Res. 2017 Dec 1;23(23):7301-7311. doi: 10.1158/1078-0432.CCR-17-1121. Epub 2017 Sep 12. PMID: 28899971; PMCID: PMC6636827.
With O=C(Nc1ccc(OC(F)(F)F)cc1)c1sccc1NCc1ccnc2ccccc12 the Potency was 16.6 µM (active). With Cc1ccccc1C(=O)c1ccc(Nc2ccc(Br)cc2N)cc1Cl the Potency was 16.6 µM (active). In the case of CCC(=C(CC)c1ccc(O)cc1)c1ccc(O)cc1, the Potency is reported as 18.7 µM (active). With CCCCC(C=O)NC(=O)C(CC(C)C)NC(=O)OCc1ccccc1 (stereo not given) the Potency was “inactive”. In the case of CN(C)c1ccccc1CN1CCCN(Cc2ccccc2N(C)C)C1c1ccncc1, the Potency is reported as 18.7 µM (active). With Cc1ccc(NC(=O)Nc2cc(C(F)(F)F)ccc2F)cc1Nc1ccc2c(c1)NC(=O)C2=Cc1ccc[nH]1 the Potency was 5.26 µM (active). In the case of C#C[C@]1(O)CC[C@H]2[C@H]3CCc4cc(OC)ccc4[C@H]3CC[C@@]21C, the Potency is reported as 16.6 µM (active). In the case of Fc1ccc(CNc2ncnc3ccc(F)cc23)cc1, the Potency is reported as 5.9 µM (active). For CCCC1OC2C[C@@H]3[C@H]4CCC5=CC(=O)C=C[C@]5(C)[C@H]4C(O)C[C@]3(C)[C@]2(C(=O)CO)O1 (stereo not given in full), the Potency was “inactive”. For COc1cc(Cl)cn2c(-c3cccc(NC4CNC4)n3)cnc12, the Potency was 14.8 µM (active). With CN(C)CCN(C)C(=O)c1ccc(NC(=O)Nc2ccc(-c3nc(N4CCOCC4)c4ccn(CC(F)(F)F)c4n3)cc2)cc1 the Potency was 0.0469 µM (active). With C[C@@]1(C(=O)Nc2ccc(F)nc2)CCCN1c1nc(Nc2cc(C3CC3)[nH]n2)c2cccn2n1 the Potency was 0.0372 µM (active). For Cc1cccc2c1CC[C@H](CN1CCC(c3c(Cl)cccc3Cl)CC1)C[C@@H]2O, the Potency was 14.8 µM (active). In the case of CCC(C)SSc1ncc[nH]1 (stereo not given), the Potency is reported as 13.2 µM (active). For O=C(CC12CC3CC(CC(C3)C1)C2)Nc1cccc2nc(NCCNCCO)ccc12, the Potency was 4.69 µM (active). With COc1ccc2nc3cc(Cl)ccc3c(Nc3cc(CN4CCCC4)c(O)c(CN4CCCC4)c3)c2n1 the Potency was 9.35 µM (active). For CC1(C)OC2CC3C4CC(F)C5=CC(=O)C=CC5(C)C4C(O)CC3(C)[C@]2(C(=O)CO)O1 (stereo not given in full), the Potency was 3.32 µM (active). In the case of COc1cc2ncnc(Nc3cc(Br)c(O)c(Br)c3)c2cc1OC, the Potency is reported as 0.0148 µM (active). In the case of O=C(c1ccc(F)c(F)c1Nc1ccc(I)cc1F)N1CC(O)([C@H]2CCCCN2)C1, the Potency is reported as 9.35 µM (active). For CN(C)CC[C@H](CSc1ccccc1)Nc1ccc(S(=O)(=O)NC(=O)c2ccc(N3CCN(Cc4ccccc4-c4ccc(Cl)cc4)CC3)cc2)cc1[N+](=O)[O-], the Potency was 2.64 µM (active). For Cc1nn(Cc2ccccc2Cl)c(C)c1CN(C)CC(O)COc1ccc(Cl)cc1 (stereo not given), the Potency was 20.9 µM (active). In the case of Cc1nc(NC(=O)N2CCC[C@@H]2C(N)=O)sc1-c1csc(C(C)(C)C)n1, the Potency is reported as 0.264 µM (active). In the case of C[C@H](CCC(=O)O)[C@H]1CC[C@H]2[C@H]3[C@@H](CC[C@]12C)[C@@]1(C)CC[C@@H](O)C[C@H]1C[C@@H]3O, the Potency is reported as 20.9 µM (active). With CC1(C)C(N(O)C(=O)Nc2ccc(Cl)cc2)N(c2ccc(Cl)cc2)C(=O)N1CC(=O)NN=CC=Cc1ccc([N+](=O)[O-])o1 (stereo not given) the Potency was 8.33 µM (active). For Cc1cnc(CNC(=O)c2c(=O)c3ccc(N4CCCN(C)CC4)nc3n3c2sc2ccccc23)cn1, the Potency was “inactive”. For CCNC(=O)CCCC=CC[C@@H]1[C@H](C=CC(O)CCc2ccccc2)[C@@H](O)C[C@@H]1O (stereo not given in full), the Potency was “inactive”. For C[C@@H](O)[C@H]1C(=O)N2C(C(=O)OCOC(=O)C(C)(C)C)=C(SC3CN(C4=NCCS4)C3)[C@H](C)[C@H]12, the Potency was “inactive”. With CN1CCN2c3ncccc3Cc3ccccc3C2C1 (stereo not given) the Potency was “inactive”. With O=C(CO)N1CCC(c2[nH]nc(-c3ccc(Cl)cc3)c2-c2ccncn2)CC1 the Potency was 1.05 µM (active). With NC(N)=Nc1nc(CSCCC(N)=NS(N)(=O)=O)cs1 the Potency was 5.26 µM (active). With CN(C)c1ccc(-c2nc3ncc(Cl)c(N4CCN(CC(=O)Nc5nccs5)CC4)c3[nH]2)cc1 the Potency was “inactive”. With C=CCc1cccc(C=NNC(=O)CN2CCN(Cc3ccccc3)CC2)c1O the Potency was 7.43 µM (active). With O=C(NC[C@H](O)CO)c1ccncc1Nc1ccc(I)cc1F the Potency was 10.5 µM (active). With Clc1ccc(C2(c3ccc(-c4cn[nH]c4)cc3)CCNCC2)cc1 the Potency was 13.2 µM (active). With COC1CCC(C(=O)c2ccc3nc4c(cc3c2)CCCO4)CC1 (stereo not given) the Potency was 13.2 µM (active). For CN(C)CCN(Cc1ccc(Cl)cc1)c1ccccn1, the Potency was 20.9 µM (active). For C[C@H](c1ccc(F)cc1CCCC(=O)O)N(c1cc(F)ccc1F)S(=O)(=O)c1ccc(Cl)cc1, the Potency was 3.72 µM (active). In the case of Nc1ncnc2c1ncn2[C@@H]1O[C@H](CO)[C@@H](O)[C@@H]1O, the Potency is reported as 0.166 µM (active). With CCNC(=O)Nc1ccc(Oc2ncnc(N)c2C=NOC)cc1Cl the Potency was 3.72 µM (active). For COc1ccc(-c2cc(=O)c3c(O)cc(O[C@@H]4O[C@H](CO[C@@H]5O[C@@H](C)[C@H](O)[C@@H](O)[C@@H]5O)[C@@H](O)[C@H](O)[C@@H]4O)cc3o2)cc1O, the Potency was 14.8 µM (active).
